From PubChem BioAssay
Results with a measured potency or affinity are listed apart. Records with an inconclusive call do not appear. Activity calls are given as the source filed them. How the calls were made is not given here.

assay: IGROV1 cell killing – plate reader, dry powder samples, PAX8 inhibitor project, dose response (AID 743043); conditions: IGROV1 ovarian cancer cell cytotoxicity; series mostly up to 35 µM;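 further: more negative means fewer viable cells or more cytotoxicity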

Row | SMILES | outcome
1 | COc1ccc(S(=O)(=O)Nc2ccc3c(c2)CC(=O)N([C@@H](C)CO)C[C@@H](C)[C@H](CN(C)Cc2ccc(-c4ccccc4)cc2)O3)cc1 | inactive
2 | C[C@H](O)C#Cc1cnc2c(c1)C(=O)N([C@H](C)CO)C[C@H](C)[C@H](CN(C)Cc1ccc(-c3ccccc3)cc1)O2 | inactive
3 | O=C(c1ccc(F)cc1)N1C[C@@H]2N[C@H](C1)C2c1ccc(-c2ccc(F)cc2)cc1 (stereo partly specified) | inactive
4 | C[C@H](O)C#Cc1ccc2c(c1)O[C@H](CN(C)Cc1ccc(-c3ccccc3)cc1)[C@@H](C)CN([C@H](C)CO)S2(=O)=O | inactive
5 | C[C@@H]1CN([C@H](C)CO)C(=O)Cc2cc(NS(=O)(=O)c3ccccc3)ccc2O[C@@H]1CN(C)S(=O)(=O)c1ccc(Cl)cc1 | inactive
6 | C[C@@H]1CCCCO[C@H](CN(C)C)[C@H](C)CN([C@H](C)CO)C(=O)c2cc(NC(=O)Nc3cccc4ccccc34)ccc2O1 | inactive
7 | C[C@@H]1CN([C@H](C)CO)C(=O)c2c(c3ccccc3n2C)-c2ccccc2CO[C@@H]1CN(C)C | inactive
8 | COc1ccccc1S(=O)(=O)N(C)C[C@@H]1Oc2cc(C#CCC3CCCC3)ccc2S(=O)(=O)N([C@@H](C)CO)C[C@@H]1C | inactive
9 | CCCN(C)C[C@H]1OCCCC[C@@H](C)Oc2ccc(NC(=O)c3ccccc3)cc2C(=O)N([C@H](C)CO)C[C@H]1C | inactive
10 | C[C@@H]1CN([C@@H](C)CO)C(=O)Cc2cc(NC(=O)Nc3ccc(F)cc3)ccc2O[C@H]1CN(C)CC1CCCCC1 | inactive
11 | O=C(Nc1cccc(F)c1)N[C@@H]1CC[C@@H](CCNS(=O)(=O)c2cccc(Cl)c2)O[C@@H]1CO | inactive
